High-throughput results: PubChem, several laboratories
Compounds with a hit are over-represented: about 4.1% of the library has one in this group of screens.
MEKK2 mut-MEK5 = MEK5 binding signal on mutant MEKK2 PB1, primary screen, biochemical, multiplex bead flow cytometry, Alexa488-MEK5 | Alexa488-MEK5 binding to MEKK2 mutant | percent response, % at 10 µM | 290,000 compounds, 0.35% hits; in the data active = percent response above about 24%, passing the limit was not always enough
CHT inh = inhibitors of human choline transporter CHT | AID 488975, 2010 | CHT-expressing cells, membrane potential dye, choline response; hits give low values | 310,000 compounds, 0.86% hits | B-score at 10 µM | High affinity choline transporter 1 (Homo sapiens), Q9GZV3;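 active = B-score over 3 SD under the library average, and starting fluorescence ratio not unusually high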;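 note: choline stimulus applied at its EC90 after an EC20 pre-addition; B-score computed on integrated fluorescence ratio after choline addition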
Target sequence (Q9GZV3 whole entry, looked up): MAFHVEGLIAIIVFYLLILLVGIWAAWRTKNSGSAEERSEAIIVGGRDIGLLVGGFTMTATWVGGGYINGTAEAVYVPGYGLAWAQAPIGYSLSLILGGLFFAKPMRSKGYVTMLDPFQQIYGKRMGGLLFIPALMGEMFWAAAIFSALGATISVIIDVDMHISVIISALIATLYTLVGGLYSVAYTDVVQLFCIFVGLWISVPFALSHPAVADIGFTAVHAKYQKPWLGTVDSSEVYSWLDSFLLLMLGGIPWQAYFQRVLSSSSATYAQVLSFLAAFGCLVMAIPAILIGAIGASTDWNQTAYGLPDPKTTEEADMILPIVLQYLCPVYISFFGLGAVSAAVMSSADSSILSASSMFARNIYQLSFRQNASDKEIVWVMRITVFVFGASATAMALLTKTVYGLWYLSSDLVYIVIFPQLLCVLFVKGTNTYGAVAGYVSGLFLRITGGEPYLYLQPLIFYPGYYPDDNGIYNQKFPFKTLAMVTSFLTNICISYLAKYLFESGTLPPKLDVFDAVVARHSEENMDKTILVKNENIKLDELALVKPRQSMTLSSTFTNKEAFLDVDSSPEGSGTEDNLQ
MEKK2wt PB1 HTS = modulators of MEK5 binding to wildtype MEKK2, primary screen, biochemical, multiplex bead flow cytometry, Alexa488-MEK5. 290,000 compounds, 1.1% hits. AID 1531, 2009. Alexa488-MEK5 binding to MEKK2 WT; actives lie on both sides. binding response (% of control), % at 10 µM; in the data active = binding response below about 67% or above about 130%
CHT allo act = CHT positive allosteric modulators, primary screen, cell-based, membrane potential dye, choline EC20; High affinity choline transporter 1 (Homo sapiens), Q9GZV3; CHT-expressing cells; hits give high values; LV-AA mutant CHT in HEK293 cells; B-score at 10 µM; 310,000 compounds, 0.49% hits; AID 488977, 2010;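 active = initial fluorescence not abnormally high and integrated response B-score, plate-corrected, over 3 SD above library mean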
SUMO Mot1 rescue = yeast Mot1-301 growth rescue at high temperature, primary screen, SUMOylation pathway inhibitor project, S. cerevisiae, ATP luminescence, 38.5C; S. cerevisiae Mot1-301 growth rescue; percent above DMSO median, 100 means doubled; growth rescue, % at 18.8 µM; 320,000 compounds, 1% hits;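 active = every valid replicate shows activation above 250% relative to neutral control wells; inactive = the rest, any valid replicate at or below 250%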;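 note: OY570 slx delta 5 strain wells were the positive control but not used for scaling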
MEKK3 PB1 HTS = modulators of MEKK3-MEK5 PB1 binding, primary screen, biochemical, wildtype MEKK3, multiplex bead flow cytometry, Alexa488-MEK5; bead-based flow cytometry, Alexa488-MEK5 binding to MEKK3; actives lie on both sides; 0 = blocked by unlabeled MEK5, 100 = vehicle; binding response (% of control), % at 10 µM; 290,000 compounds, 1.4% hits; AID 1529, 2009;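 active = binding response more than 3 SD above or below the average of its plate-row segment, actives on both sides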;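 note: Alexa488 bead fluorescence after subtracting the streptavidin-only scavenger bead signal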
MEKK2wt confirm = modulators of MEK5 binding to wildtype MEKK2, confirmation, biochemical, single concentration, multiplex bead flow cytometry; shares compounds with MEKK3 PB1 HTS; Alexa488-MEK5 binding to MEKK2 WT; actives lie on both sides; binding response (% of control), % at 10 µM; 5,900 compounds, 2.4% hits; in the data active = binding response below about 16% or above about 210%; inactive = in between
MEKK2mut confirm = mutant MEKK2 PB1-MEK5 binding signal retest – biochemical, single concentration, multiplex bead flow cytometry, confirmation; shares compounds with MEKK3 PB1 HTS; Alexa488-MEK5 binding to MEKK2 mutant; percent response, % at 10 µM; 5,900 compounds, 2% hits; AID 1893, 2009; in the data active = percent response mostly above about 71%, no sharp cut-off; inactive = mostly below about 38%;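 note: higher means compound restores mutant binding toward wildtype level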
MEKK3 confirm = MEKK3 wild-type PB1 binding to MEK5, inhibitors, confirmation, biochemical, bead multiplex flow cytometry, single concentration, wildtype; shares compounds with MEKK3 PB1 HTS; binding response (% of control), % at 10 µM; Alexa488-MEK5 binding to MEKK3; hits give low values; 5,900 compounds, 1.8% hits; AID 1894, 2009;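 active = binding response below 72% of control, or above a set upper limit, though filed actives all read lower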;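 note: 100% = DMSO only wells and 0% = binding blocked by excess unlabeled MEK5; lower values mean stronger disruption of MEK5 binding to MEKK3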
* hit, by the source's call; i = inactive; nt = no result shown; [ ] = dose if it differs, or a comment.

SMILES	MEKK2 mut-MEK5	CHT inh	MEKK2wt PB1 HTS	CHT allo act	SUMO Mot1 rescue	MEKK3 PB1 HTS	MEKK2wt confirm	MEKK2mut confirm	MEKK3 confirm
CCCN1C(=O)/C(=C\C=C2/Sc3ccccc3N2CC)SC1=S	-26	nt	7.0*[inhibitor]	nt	nt	37*[inhibitor]	30	-28	71*
CC1(OC(=O)CCc2ccccc2)C(=O)C=C2C=C(c3ccc(C#N)cc3)N(C3CC3)C=C2C1=O (centres undefined)	4	i	140*	i	-23	125	97	-1	101
O=C(O)c1ccc(-c2nnc(-c3ccc([N+](=O)[O-])cc3)o2)cc1	26*	i	115	i	377	112	98	-6	93
COc1ccc(C2c3ccc4ccccc4c3Oc3ncn(CCN4CCOCC4)c(=N)c32)cc1 (centres undefined)	24	i	179*	i	-23	108	172	42	112
CCN1CCN(C(=O)C2CCCN(c3ncnc4c3nc3n4CCCCC3)C2)CC1 (centres undefined)	-7	i	101	i	160	101	nt	nt	nt
c1ccc(Cn2ncc3c(N4CCOCC4)ncnc32)cc1	1	i	104	i	-6	113	nt	nt	nt
COc1ccc(-c2cn3cccnc3n2)cc1NC(=O)c1cc(OC)c(OC)c(OC)c1	-21	i	27*[inhibitor]	i	4	20*[inhibitor]	100	-3	97
CCCCN(CCCC)S(=O)(=O)c1ccc(NC(=O)c2cccs2)cc1	12	i	124	i	15	107	nt	nt	nt
O=C(Oc1ccc(OC(=O)c2ccco2)c(S(=O)(=O)c2ccc(Br)cc2)c1)c1ccco1	-2	i	100	i	1	101	nt	nt	nt
CCn1c(SCC(=O)NNC(=S)Nc2ccc(C)cc2)nnc1-c1ccc(Cl)cc1	1	i	111	i	9	134*	97	0	106
CN(CCc1ccccn1)C(=O)CCC1CCCN(C(=O)c2cscn2)C1 (centres undefined)	2	i	104	i	13	99	nt	nt	nt
CSc1nnc(-c2nnc(SC)n2-c2ccccc2)n1-c1ccccc1	-33	i	35*[inhibitor]	i	-10	22*[inhibitor]	96	0	101
COc1cc([N+](=O)[O-])ccc1NC(=O)CC1SC(=Nc2ccc(F)cc2)N(CCC2=CCCCC2)C1=O (centres undefined)	-1	i	97	i	-7	112	nt	nt	nt
O=C(NCc1ccc2c(c1)OCO2)C(=O)NCC(c1ccco1)N1CCN(c2ccccc2)CC1 (centres undefined)	15	i	119	i	-8	136*	97	-10	101
CCOC(=O)c1c(C)n(C)c2cc(Br)c(C)cc12	5	i	104	i	20	107	nt	nt	nt
O=C1CN(C(=O)COC(=O)CNS(=O)(=O)/C=C/c2ccccc2)c2ccccc2N1	-5	i	96	i	-12	100	nt	nt	nt
O=C(NCc1cccs1)N[C@@H](Cc1ccccc1)C(=O)O	-26	i	-2.0*[inhibitor]	i	2	1.0*[inhibitor]	90	-3	86
